# Laboratory results from PubChem BioAssay (NCATS).
# Records with an inconclusive call do not appear. A number with no mark means an inactive call. Calls follow the shape of the dose curve; as a rule, active = well fitted inhibition curve with a large enough effect; inconclusive = small, poorly fitted or top-dose-only effect; inactive = flat fitted curve, though single readings scatter. Where a SMILES comes first, the peptide text is derived from it. Bridges are numbered along the chain shown (N, C = ends). [ ]: non-standard residue; d: D form. hArg = N=C(N)NCCCC[C@H](N)C(=O)O; Mpa = O=C(O)CCS
# System: CP269
# Experiment: qHTS profiling for inhibitors of Plasmodium falciparum proliferation (AID 504749);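 also: 0% = DMSO vehicle and full inhibition = artemisinin control; nearly all actives have a fitted effect of over 60% in size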
# Conditions: P. falciparum in erythrocytes, SYBR Green DNA, 72 h; series mostly up to 28.7 µM; activity, negative = inhibition: at the top concentration
# Procedure, shortened: (§1)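 P. falciparum-infected erythrocytes (0.3% parasitemia, 2.5% hematocrit) incubated with compound 72 h at 37 C, 5% CO2. Parasite DNA detected by SYBR Green after lysis, overnight at room temperature; normalised to 0.29 uM artemisinin and DMSO.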
row,SMILES,"activity, negative = inhibition"
1,O=C(Cn1ccnc1[N+](=O)[O-])NCCO,-2.32%
2,Cc1c(C)c2c(c(C)c1OC(=O)c1cccnc1)CC[C@@](C)(CCC[C@H](C)CCC[C@H](C)CCCC(C)C)O2,-4.1%
3,COc1ccc2cc(CCC(C)=O)ccc2c1,2.25% [at 12.8 µM]
4,CN(C/C=C/C#CC(C)(C)C)Cc1cccc2ccccc12,-11.8%
5,CCN(CC)CCc1nc(-c2ccccc2)no1,-9.02% [at 12.8 µM]
6,COc1nccnc1NS(=O)(=O)c1ccc(N)cc1,2.5%
7,Cn1c([N+](=O)[O-])cnc1COC(N)=O,4.08%
8,COC(=O)c1ccc(O)cc1,0.451%
9,CC[N+](CC)(CC(=O)Nc1c(C)cccc1C)Cc1ccccc1,-8.65%
10,CC1CCN(CCCC(=O)c2ccc(F)cc2)CC1,-2.53%
11,COc1ccccc1OC(=O)Oc1ccccc1OC,-6.25%
12,CN1CCCN=C1COC(=O)C(O)(c1ccccc1)C1CCCCC1 (stereo not drawn),-3.93%
13,O=C(/C=C/c1ccccc1)OCc1ccccc1,-0.207%
14,Cc1c(Cn2ccnc2)c2ccccc2n1CCC(=O)O,-0.149%
15,NC(=O)[C@@H]1CSSCCC(=O)N[C@@H](CCCCN=C(N)N)C(=O)NCC(=O)N[C@@H](CC(=O)O)C(=O)N[C@@H](Cc2c[nH]c3ccccc23)C(=O)N2CCC[C@H]2C(=O)N1 ([Mpa][hArg]GDWPC-NH2; disulfide 1-7),3.89%
16,N[C@@H](Cc1ccc(O)cc1)C(=O)O,-3.25%
17,CC1CCc2cc(F)cc3c(=O)c(C(=O)O)cn1c23 (stereo not drawn),9.08%

row,SMILES,"activity, negative = inhibition"
1,C[C@@H]1O[C@@H](OC[C@H]2O[C@@H](Oc3c(-c4ccc(O)c(O)c4)oc4cc(O)cc(O)c4c3=O)[C@H](O)[C@@H](O)[C@@H]2O)[C@H](O)[C@H](O)[C@H]1O,1.77%
2,Cc1onc(-c2ccccc2)c1-c1ccc(S(N)(=O)=O)cc1,0.23%
3,COc1ccc(C(=O)NCc2ccc(OCCN(C)C)cc2)cc1OC,-3.87%
4,Cc1ccsc1C(=CCCN1CCC[C@@H](C(=O)O)C1)c1sccc1C,-3.29%
5,CCCCCCCC(=O)OCC(COC(=O)CCCCCCC)OC(=O)CCCCCCC,-1.64%
6,CN/C(=C\[N+](=O)[O-])NCCSCc1csc(CN(C)C)n1,0.0137% [at 12.8 µM]
7,CCN1CC(CCN2CCOCC2)C(c2ccccc2)(c2ccccc2)C1=O (stereo not drawn),-3.77%
8,NS(=O)(=O)c1ccc(C(=O)O)cc1,0.353%
9,CCOC(N)=O,-2.06%
10,Cc1c(NC(C)C)c(=O)n(-c2ccccc2)n1C,3.75%
11,CCOc1ccc(C(=O)OCCN(CC)CC)cc1,-4.74%
12,O=C(OOC(=O)c1ccccc1)c1ccccc1,-0.904%
13,C=CCSCC1Nc2cc(Cl)c(S(N)(=O)=O)cc2S(=O)(=O)N1 (stereo not drawn),9.3%
14,Cc1c(NC(=O)c2cccnc2)c(=O)n(-c2ccccc2)n1C,-11.6% [at 12.8 µM]
15,CCOc1cc(NC(C)=O)ccc1C(=O)OC,-7.94%
16,Cc1ncc(CO)c(CN)c1O,1.67%
17,NS(=O)(=O)c1ccc(NC(=O)CCC(=O)O)cc1,-2.46%

# System: CP286
# Experiment: as above
# Conditions: P. falciparum in erythrocytes, SYBR Green DNA, 72 h; series mostly up to 28.7 µM; activity, negative = inhibition: at the top concentration
# Procedure, shortened: as §1
row,SMILES,"activity, negative = inhibition"
1,O=C(Cn1ccnc1[N+](=O)[O-])NCCO,0.759%
2,Cc1c(C)c2c(c(C)c1OC(=O)c1cccnc1)CC[C@@](C)(CCC[C@H](C)CCC[C@H](C)CCCC(C)C)O2,0.297%
3,COc1ccc2cc(CCC(C)=O)ccc2c1,-2.14% [at 12.8 µM]
4,CCN(CC)CCc1nc(-c2ccccc2)no1,-0.135% [at 12.8 µM]
5,COc1nccnc1NS(=O)(=O)c1ccc(N)cc1,0.166%
6,Cn1c([N+](=O)[O-])cnc1COC(N)=O,-0.0093%
7,COC(=O)c1ccc(O)cc1,-0.0891%
8,CC[N+](CC)(CC(=O)Nc1c(C)cccc1C)Cc1ccccc1,-4.57%
9,CC1CCN(CCCC(=O)c2ccc(F)cc2)CC1,-12.9%
10,COc1ccccc1OC(=O)Oc1ccccc1OC,-0.482%
11,CN1CCCN=C1COC(=O)C(O)(c1ccccc1)C1CCCCC1 (stereo not drawn),-6.31%
12,O=C(/C=C/c1ccccc1)OCc1ccccc1,-0.72%
13,Cc1c(Cn2ccnc2)c2ccccc2n1CCC(=O)O,0.324%
14,NC(=O)[C@@H]1CSSCCC(=O)N[C@@H](CCCCN=C(N)N)C(=O)NCC(=O)N[C@@H](CC(=O)O)C(=O)N[C@@H](Cc2c[nH]c3ccccc23)C(=O)N2CCC[C@H]2C(=O)N1 ([Mpa][hArg]GDWPC-NH2; disulfide 1-7),0.828%
15,N[C@@H](Cc1ccc(O)cc1)C(=O)O,0.244%
16,CC1CCc2cc(F)cc3c(=O)c(C(=O)O)cn1c23 (stereo not drawn),-22.2%
17,C[C@@H]1O[C@@H](OC[C@H]2O[C@@H](Oc3c(-c4ccc(O)c(O)c4)oc4cc(O)cc(O)c4c3=O)[C@H](O)[C@@H](O)[C@@H]2O)[C@H](O)[C@H](O)[C@H]1O,-0.932%

row,SMILES,"activity, negative = inhibition"
1,Cc1onc(-c2ccccc2)c1-c1ccc(S(N)(=O)=O)cc1,0.385%
2,COc1ccc(C(=O)NCc2ccc(OCCN(C)C)cc2)cc1OC,1.18%
3,Cc1ccsc1C(=CCCN1CCC[C@@H](C(=O)O)C1)c1sccc1C,1.07%
4,CCCCCCCC(=O)OCC(COC(=O)CCCCCCC)OC(=O)CCCCCCC,0.148%
5,CN/C(=C\[N+](=O)[O-])NCCSCc1csc(CN(C)C)n1,-0.327% [at 12.8 µM]
6,CCN1CC(CCN2CCOCC2)C(c2ccccc2)(c2ccccc2)C1=O (stereo not drawn),-19.6%
7,NS(=O)(=O)c1ccc(C(=O)O)cc1,0.284%
8,CCOC(N)=O,-0.391%
9,Cc1c(NC(C)C)c(=O)n(-c2ccccc2)n1C,-0.142%
10,CCOc1ccc(C(=O)OCCN(CC)CC)cc1,-0.736%
11,O=C(OOC(=O)c1ccccc1)c1ccccc1,0.445%
12,C=CCSCC1Nc2cc(Cl)c(S(N)(=O)=O)cc2S(=O)(=O)N1 (stereo not drawn),-1.47%
13,Cc1c(NC(=O)c2cccnc2)c(=O)n(-c2ccccc2)n1C,-0.534% [at 12.8 µM]
14,CCCCCCCCCCC(CO)CCCCCCCC (stereo not drawn),-0.712%
15,CCOc1cc(NC(C)=O)ccc1C(=O)OC,0.215%
16,Cc1ncc(CO)c(CN)c1O,-1.29%
17,NS(=O)(=O)c1ccc(NC(=O)CCC(=O)O)cc1,1.25%
